Measured values reported in PubChem BioAssay (NCI).
About 79,000 compounds went through this panel and 15% of them were active in at least one assay; those are over-represented in the sample as a whole. Cut-off read from the data, not from the text of the source: active = growth inhibition above about 70%; inactive = the rest.

What was measured:
[1] = NCI Yeast Anticancer Drug Screen. Data for the rad50 strain (AID 155);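 note: 0% = growth of vehicle-only cultures of the same strain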; settings: S. cerevisiae rad50 strain growth inhibition; at 50.0 µM; stronger effect = higher value
How it was run: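 Vehicle-treated cultures provide the reference for the growth inhibition reported for compound-exposed, repair-deficient yeast.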

[2] = NCI Yeast Anticancer Drug Screen. Data for the mec2-1 strain (AID 157); settings: S. cerevisiae mec2-1 strain, at 50.0 µM, stronger effect = higher value
How it was run: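 Growth inhibition is read against vehicle-treated controls after compound exposure of the mec2-1 yeast strain, which is defective in DNA damage repair or cell cycle control.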

[3] = NCI Yeast Anticancer Drug Screen. Data for the sgs1 mgt1 strain (AID 161);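 note: 0% = growth of cultures given vehicle only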; settings: S. cerevisiae sgs1 mgt1 strain, at 50.0 µM, stronger effect = higher value
How it was run: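 Percent growth inhibition was derived by comparing compound-exposed mutant yeast with vehicle-exposed cultures. The strain carries alterations in DNA damage repair.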

[4] = NCI Yeast Anticancer Drug Screen. Data for the cln2 rad14 strain (AID 165);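 note: 0% = growth equal to vehicle treated cultures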; settings: S. cerevisiae cln2 rad14 strain, at 50.0 µM, stronger effect = higher value
How it was run: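 Growth inhibition, relative to vehicle-treated controls, is the read-out. The test organism is a yeast strain with defined genetic alterations, cln2 rad14.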

[5] = NCI Yeast Anticancer Drug Screen. Data for the bub3 strain (AID 167); settings: S. cerevisiae bub3 mutant strain, at 50.0 µM, stronger effect = higher value
How it was run: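 Mutant yeast screening strain plus compound; vehicle-treated cultures serve as the 0% inhibition reference.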

[6] = NCI Yeast Anticancer Drug Screen. Data for the mlh1 rad18 strain (AID 175); settings: S. cerevisiae mlh1 rad18 strain growth inhibition; at 50.0 µM; stronger effect = higher value
How it was run: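 Cells of a genetically altered yeast strain, deficient in DNA damage repair, were treated with compound. Their growth was then compared with that of vehicle-treated cultures to give inhibition.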

Measured: growth inhibition

COc1ccc(C(CC(=O)O)CC(=O)O)cc1
inactive: [1] 46.3% | [2] 12.3% | [3] 16.9% | [4] 15.1% | [5] 6.35% | [6] 44.5%

FC(F)(F)C1(F)C(F)(F)C(F)(F)C(F)(F)C(F)(F)C1(F)F
inactive: [1] 16.3% | [2] -39.1% | [3] -4.95% | [4] -96.2% | [5] -24.1% | [6] 27.9%

CC(C)(C)NC(NC(C)(C)C)=C(/C=C(/Cl)[N+](=O)[O-])[N+](=O)[O-]
inactive: [1] -5.5% | [2] -21.1% | [3] 0.45% | [4] -10.9% | [5] 15.9% | [6] 15.1%

CCOC(=O)C(C#N)C1(O)C(=O)Nc2ccccc21 (stereo not given)
inactive: [1] -4.65% | [2] -5% | [3] -6.7% | [4] 3.8% | [5] 0.55% | [6] 10.2%

CC(=O)Nc1ccc(S(=O)(=O)CCS(=O)(=O)c2ccc(NC(C)=O)cc2)cc1
inactive: [1] 7.35% | [2] 4.7% | [3] -16.1% | [4] -6.15% | [5] 3.65% | [6] -9.45%

Cn1c(=O)c2[nH]c(NCc3ccccc3)nc2n(C)c1=O
inactive: [1] 27.4% | [2] -3.9% | [3] 0.7% | [4] -35.2% | [5] 0.4% | [6] -0.2%

O=C1NC(=O)[C@H]2C3C=CC([C@@H]12)[C@@H]1C(=O)NC(=O)[C@H]31
inactive: [1] 41.7% | [2] 21.8% | [3] -22.1% | [4] 7.8% | [5] -28.7% | [6] -47.6%

O=C(O)c1cccc(O)c1C(=O)O
inactive: [1] 29.2% | [2] -3.4% | [3] 21.9% | [4] 21.2% | [5] 0.75% | [6] 33.9%

COc1cc2c(cc1OC)-c1c(C)c3ccc(OC)c(NCCO)c3c[n+]1CC2
inactive: [1] -43.2% | [2] -10% | [3] -29.7% | [4] -17% | [5] -0.4% | [6] -8.3%

CSc1nc(NC2OCC(OC(C)=O)C(OC(C)=O)C2OC(C)=O)c(N=CC=Nc2c(NC3OCC(OC(C)=O)C(OC(C)=O)C3OC(C)=O)nc(SC)n(C)c2=O)c(=O)n1C (stereo not given)
inactive: [1] -4.3% | [2] -4.85% | [3] -19.8% | [4] -16.3% | [5] 7.95% | [6] 12.4%

Cc1nc2cc(C)c(C)cc2[nH]1
inactive: [1] -7.55% | [2] -1% | [3] 3.75% | [4] -9.15% | [5] 8.9% | [6] 5.8%

CCCC(O)c1ccccc1Cl (stereo not given)
inactive: [1] 21.8% | [2] 18.9% | [3] 24.9% | [4] 16% | [5] -28.4% | [6] 5.3%

C1Cc2nnnn2C1
inactive: [1] -7.4% | [2] -20.1% | [3] 0.9% | [4] -2.85% | [5] -7.95% | [6] 12.6%

CCCc1c(Cl)nc(Cl)nc1Cl
inactive: [1] -8.75% | [2] 26.8% | [3] 11.8% | [4] -54.8% | [5] 5.2% | [6] -22.4%

C=C1C(=O)OC2C1CCC1(C)CC(Br)C(=O)C(C)C21 (stereo not given)
inactive: [1] 1.7% | [2] -1.1% | [3] 13.9% | [4] 2.1% | [5] -5.85% | [6] -4.65%

CCOC(=O)C(C)CC(=O)C(C)CC(=O)C(C)C (stereo not given)
inactive: [1] -9.95% | [2] 6.1% | [3] -13.3% | [4] -14.2% | [5] -9.75% | [6] -5.05%

CCCCS(=O)(=O)C[N+](C)(CC)CC
inactive: [1] 34.1% | [2] -0.7% | [3] -5.45% | [4] -6.85% | [5] -4.65% | [6] 3.45%

Cc1cc(=O)[nH]c(NNC(C#N)c2ccc([N+](=O)[O-])cc2)n1 (stereo not given)
inactive: [1] -18.5% | [2] 0.35% | [3] -36.1% | [4] -8.8% | [5] -30.6% | [6] -50.9%

CC/C(C)=N/C(=O)NN
inactive: [1] -20.1% | [2] 8.75% | [3] -16.2% | [4] 19.3% | [5] 35.5% | [6] 20.3%

CN(C)c1ccc(/C=c2\sc3nnc(Cc4ccccc4)n3c2=O)cc1
inactive: [1] -7.8% | [2] -13.6% | [3] -0.25% | [4] 11.1% | [5] 11.1% | [6] 1.35%

Cc1ccc(CO)c(O)c1
inactive: [1] 8.65% | [2] -7.25% | [3] -5.55% | [4] 6.4% | [5] 3.75% | [6] 2.15%

Cc1ccc(CO)cc1
inactive: [1] 13.9% | [2] -6.7% | [3] 21.9% | [4] -5.6% | [5] -2.05% | [6] 21.7%

COC(=O)C1CCC(=O)N1CN(C(C)=O)c1ccccc1 (stereo not given)
inactive: [1] 10.1% | [2] 8.6% | [3] -14.1% | [4] 9% | [5] -5.8% | [6] -30.6%

Cc1cccc(NC(=O)Oc2ccc(Cl)cc2C(=O)c2ccccc2)c1
inactive: [1] 30.4% | [2] 10.7% | [3] 35.4% | [4] 29.9% | [5] 34.4% | [6] 26.2%

O=C(NNC(=O)Nc1ccccc1)Nc1ccccc1
inactive: [1] -0.8% | [2] -16.7% | [3] -0.95% | [4] -12.9% | [5] -3.2% | [6] -7%

Cc1ccc2oc(=O)c(C(=O)Nc3nc(C45CC6CC(CC(C6)C4)C5)cs3)cc2c1
inactive: [1] -23.1% | [2] -22.9% | [3] -23.6% | [4] 13% | [5] -30.5% | [6] -26.2%

COC(=O)c1ccc(/C=C2\CCc3ccccc3C2=O)cc1
inactive: [1] -9.9% | [2] -9.15% | [3] -16.2% | [4] 12.5% | [5] 14.2% | [6] 11.2%

CN1CCN(CC2C(=O)C3CCC2C3)CC1 (stereo not given)
inactive: [1] 4.6% | [2] -20.4% | [3] -18.4% | [4] -7.85% | [5] -22.7% | [6] -10.3%

Nc1c(C(=O)O)cccc1C(=O)O
inactive: [1] 5.25% | [2] -18.6% | [3] -11.7% | [4] 0.55% | [5] 4.1% | [6] 6.75%

OCc1cc(Cl)cc(Cc2cc(Cl)cc(Cc3cc(Cl)cc(Cc4cc(Cl)cc(Cc5cc(Cl)cc(CO)c5O)c4O)c3O)c2O)c1O
inactive: [1] -14.8% | [2] -17.4% | [3] -9.35% | [4] -28.4% | [5] -18.9% | [6] -27.9%

CCSC1=C(C)N(C=NC(C)(C)C)CC1
inactive: [1] -3.7% | [2] -23.5% | [3] -38% | [4] 7.4% | [5] -28.8% | [6] -14%

O=Cc1ccc(-c2ccc(S(=O)(=O)O)cc2)o1
inactive: [1] -35.5% | [2] 6.85% | [3] -41.3% | [4] 25.8% | [5] 3.55% | [6] -3.2%

CCNc1ccc(Cl)cc1[N+](=O)[O-]
inactive: [1] -28.8% | [2] -66.2% | [3] 11.9% | [4] -6.95% | [5] -33.4% | [6] -26.6%

CCOCCOC(=O)Nc1ccc(C)c(NC(=O)OCCOCC)c1
inactive: [1] -0.55% | [2] -18.8% | [3] 8.65% | [4] 4.45% | [5] 5.35% | [6] -4.8%

COC(=O)c1ccccc1-c1ccccc1[N+](=O)[O-]
inactive: [1] 3.15% | [2] -1.75% | [3] 2.5% | [4] 2.6% | [5] -7.35% | [6] -3%

C(=C/c1ccc(-c2ccccc2)cc1)/c1ccc(-c2ccccc2)cc1
inactive: [1] -4.5% | [2] -13.4% | [3] 11.2% | [4] -23.3% | [5] 24.4% | [6] -2.45%

COc1cc(C)c2cccc(C)c2n1
inactive: [1] 6.6% | [2] 3.85% | [3] -0.4% | [4] -32.2% | [5] -8.8% | [6] 8.7%

NC(=O)NC(=O)Cc1ccc(N)cc1
inactive: [1] 4.6% | [2] -9.1% | [3] 1.9% | [4] 1.1% | [5] 4% | [6] -4.9%

CSCCNC(=O)CS(=O)(=O)c1ccc(N)cc1
inactive: [1] -10.3% | [2] -25.9% | [3] -7.65% | [4] -13.2% | [5] -2.35% | [6] -14.9%

CN(C)S(=O)(=O)N(C)C
inactive: [1] -1.55% | [2] 6.4% | [3] 15.4% | [4] 6.1% | [5] -8.45% | [6] 26.2%
